Compound activity as filed in PubChem.
SNCA expr inhib – SNCA gene expression inhibition | AID 1671194 | 0.17% of 140,000 active | HEK-293 SNCA-luciferase knock-in, luminescence, 24 h | Potency, µM (highest dose often 57.2 µM), hits mostly inhibitors; note: nearly all actives have a fitted effect of over 45% in size
SNCA viab count – cell viability loss counter-screen. AID 1671193. 0.12% of 150,000 active. Potency, µM (series often up to 57.1 µM), hits mostly cytotoxic. HEK-293-SNCA-luc viability, GF-AFC fluorescence, 24 h; note: nearly all actives have a fitted effect of over 30% in size
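Cytotoxicity counterscreen: after 24 h compound treatment of genome-edited SNCA-luciferase HEK-293 cells, live-cell protease substrate GF-AFC read by fluorescence after 30 min; activity scaled between DMSO (0%) and medium-only (-100%), curves Hill-fitted.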
KDM5B inhibitor – blocks human KDM5B histone demethylase activity. Q9UGL1. KDM5B demethylase, FDH-coupled NADH fluorescence (FDH is formaldehyde dehydrogenase). Potency, µM (series often up to 57.7 µM), most hits filed as inhibitors. 2.6% of 220,000 active. AID 1347165; note: nearly all actives have a fitted effect of over 70% in size
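Compound dilutions met 200 nM (final) KDM5BΔAP for 10 min at room temperature before substrate addition. The substrate mix held 12.5 µM H3K4me3 with cofactors 25 µM α-ketoglutarate and 50 µM Fe²⁺. NADH signal gain over 30 min defined activity.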
IP6K1 inhibitor – blocks human inositol hexakisphosphate kinase 1 | activity change, % (series mostly up to about 58 µM) | 0.81% of 140,000 active | AID 1645851 | IP6K1 kinase, ADP-Glo luminescence, 2 h; active compounds read low; in the data active = activity change below about -25%
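ADP-Glo luminescence measures ADP made by human IP6K1 during a 2 h RT reaction with ATP/IP6 (mix at 1.3 mM/130 uM); top library doses 57.5 and 19.1 uM final.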
A number is an active result; – = inactive; ? = inconclusive; · = no result given. Hits are enriched below; roughly 2.9% of the tested compounds scored in any of these assays. Unless noted, calls come from the whole dose curve; as a rule, active = well fitted curve in the direction sought with a large enough effect; inconclusive = small, poorly fitted or top-dose-only effect, or another doubt; inactive = no such curve, though single readings can be large; an effect the other way counts as inactive or inconclusive.

SMILES	SNCA expr inhib	SNCA viab count	KDM5B inhibitor	IP6K1 inhibitor
CCc1ncc(CN2CCCC23CCN(c2ccc(C(F)(F)F)cn2)CC3)cn1	–	–	?	–
O=C(NCc1ccccc1)c1nc2c(o1)CCN(Cc1ccc(F)cc1F)CC2	–	–	?	–
COCCn1c2c(c(=O)n1-c1ccccc1)CCN(Cc1ccncc1Cl)C2	–	–	35.5µM	–
CNC(=O)C1(C)CN(Cc2ccccc2)Cc2ccc(N3CCOCC3)nc21 (centres undefined)	–	–	35.5µM	–
O=C(N[C@H]1CO[C@H]2[C@@H]1OC[C@@H]2Nc1nccc(-c2cccs2)n1)c1ccccc1	–	?	35.5µM	–
COc1cccc(NC(=O)c2ccnc(-c3nnc4ccc(N(C)C)nn34)c2)c1	–	–	?	–
COc1ccc(-c2nc(C3CC3)nc3c2CCN(CC2CCCCC2)CC3)cc1	–	–	25.1µM	–
O=C(NC1CCCc2c1[nH]c1ccccc21)c1ccccc1 (centres undefined)	–	–	?	–
O=C(N[C@H]1C[C@H]2C(=O)NC[C@@H](CCC(=O)N3CCN(c4ccccn4)CC3)N2C1)C1CC1	–	–	31.6µM	–
CCC(O)c1cc2n(n1)CCN(C(=O)c1nc(N)nc3c1CCCC3)C2 (centres undefined)	–	–	28µM	–
CNC(=O)c1cc(Nc2cccc(N(C)C)c2)cc2c1OCCN2Cc1cccnc1	–	–	?	–
O=c1c2cc(-c3cccs3)nn2ccn1CC(O)c1ccc(F)cc1 (centres undefined)	–	–	15.8µM	–
O=C(Cn1ccn2nc(-c3ccccc3)c(CO)c2c1=O)NCCc1ccc(Cl)cc1	–	–	28.2µM	–
CC(C)NC(=O)N1CCNc2cnc(Nc3cccc(F)c3)nc2C1	–	–	32µM	–
O=C(NCc1ccccn1)c1cn2cc(-c3ccccc3)sc2n1	–	–	·	–
Cc1ccc(NC(=O)c2cc3c(N4CCSCC4)nc(C)cn3n2)c(F)c1	–	–	28.2µM	–
CCOC(=O)c1c(-c2ccccc2)oc2ccc(OCc3cccc(Br)c3)cc12	–	–	?	–
CCc1c(C)nn(CC(=O)NC2CCCN(c3ncccn3)C2)c1C (centres undefined)	–	–	20µM	–
CCOC(=O)c1ccc(NC(=O)c2cn(-c3ccccc3)nc2-c2ccc(C)cc2)cc1	–	–	–	–
CN(CCCC(=O)Nc1ccc(OC(F)F)cc1)S(=O)(=O)c1ccc(F)cc1	·	·	–	·
COc1cc(F)cc(-c2ncc3c(n2)OCCN(Cc2ccc(F)cc2F)C3=O)c1	–	–	?	–
O=C(NC(=S)NNC(=O)[C@H]1C[C@@H]1c1ccccc1)c1ccc(-c2ccccc2)cc1	·	·	–	·
COc1ccc(OC)c(NC(=O)Cn2c(-c3ccc(Cl)cc3)nc(C)c(CCO)c2=O)c1	–	–	25µM	–
COc1ccc(Cn2c(=O)c3ccnn3c3ccc(C(=O)NCc4cccnc4)cc32)cc1	–	–	?	–
COC(=O)[C@@H]1Cc2c([nH]c3ccccc23)[C@H]2C[C@@H](NCc3ccccc3)C[C@@H](c3ccccc3F)N21	?	–	4.47µM	–
SMILES	SNCA expr inhib	SNCA viab count	KDM5B inhibitor	IP6K1 inhibitor
COc1ccccc1C(=O)N1CCCn2nc(C)c(-c3ccccc3C(C)C)c21	–	–	–	–
COc1ccc(C(=O)N2C[C@@H]3C[C@H](C2)c2ccc(NS(=O)(=O)c4cccc(C(F)(F)F)c4)c(=O)n2C3)cc1	–	–	–	–
CC(=O)N1C[C@@H]2CCCN3CCC[C@@H]([C@H]23)[C@H]1CCCC(=O)N(C)C	–	–	20µM	–
O=C(N[C@H](C1CCNCC1)C1CC(O)C1)c1ccc2nccnc2c1 (some centres undefined)	–	–	?	–
Cc1cc(N2CCCCC2)nc2ccccc12	·	–	·	–
O=C(NCCN1CCCCC1)c1ccc(-c2ccc(N3CCCCC3)nc2)cc1	–	?	28µM	–
O=C(CCc1nnn2c1CN(C(=O)NCCc1ccccc1)CC2)N1CCCC1	–	–	–	–
CN1Cc2ccc(N3CCOCC3)nc2C(C)(C(=O)NCc2ccccc2)C1 (centres undefined)	–	–	?	–
CCCc1noc(-c2ccn3c(CNC(=O)c4cccc(N(C)C)c4)nnc3c2)n1	–	–	?	–
O=c1c2nc(NCc3cccs3)ccc2ncn1Cc1ccccc1	–	–	39.8µM	–
CNC(=O)CCn1ncc2cc(OCc3ccccc3-c3cccc(OC)c3)ccc21	–	–	?	–
CS(=O)(=O)Nc1ccc(C2(C(=O)NCc3cc(F)cc(F)c3)CCCCC2)cc1	–	–	–	–
O=C(O)c1ccnc(-c2ccnc(NCCc3noc(C4CCC4)n3)n2)c1	–	–	28µM	–
CCCc1noc(-c2ccn3c(CNC(=O)c4ccco4)nnc3c2)n1	–	–	28.2µM	–
COCC(C)NC(=O)c1cn(C)nc1-c1ccc2c(c1)OCCCO2 (centres undefined)	·	·	–	·
CN(c1ccccc1)c1ccc2nnc(-c3cc(C(=O)NCc4cccnc4)ccn3)n2n1	–	–	35µM	–
CCCOc1ccc(CN2CCCC(COc3ccccc3C(=O)NC3CC3)C2)cc1 (centres undefined)	–	–	–	–
CC(=O)N1CCCC2(C1)CN(C)c1ccc(C(=O)NCCc3ccccc3)cc12 (centres undefined)	–	–	35.5µM	–
